Data: the supplement of paper PMC11219838

Test system: Ditylenchus dipsaci
Assay: proportion of mobile D. dipsaci (mixed stage) relative to DMSO control (fraction of DMSO control); higher = more viable, less nematicidal, active = 0.86 or less; extreme values may be limits of the assay
Settings: 60 µM; 5 days; temperature: 20 °C
Method in brief: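 Mobility, expressed relative to DMSO controls, is the mean of two biological replicates. The test organisms were D. dipsaci grown on pea plants in Gamborg B-5 agar and extracted into water by filter funnel, with about 20 added per well of a 96-well plate in distilled water. Compound was pinned to 60 µM final (0.6% v/v DMSO), plates were sealed and shaken at 200 rpm for 5 days at 20 °C, and mobile worms were scored under a microscope once 2 µL 1 M NaOH had been added.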

| SMILES | proportion of mobile D. dipsaci |
| --- | --- |
| CC[C@H](C)[C@H]1O[C@]2(C=C[C@@H]1C)C[C@@H]1C[C@@H](C/C=C(\C)[C@@H](O[C@H]3C[C@H](OC)[C@@H](O[C@H]4C[C@H](OC)[C@@H](O)[C@H](C)O4)[C@H](C)O3)[C@@H](C)/C=C/C=C3\CO[C@@H]4[C@H](O)C(C)=C[C@@H](C(=O)O1)[C@]34O)O2.CO[C@H]1C[C@H](O[C@H]2[C@H](C)O[C@@H](O[C@@H]3/C(C)=C/C[C@@H]4C[C@@H](C[C@]5(C=C[C@H](C)[C@@H](C(C)C)O5)O4)OC(=O)[C@@H]4C=C(C)[C@@H](O)[C@H]5OC/C(=C\C=C\[C@@H]3C)[C@]54O)C[C@@H]2OC)O[C@@H](C)[C@@H]1O [abamectin] | 0.727 (active) |
| O=C(NCCc1ncc(C(F)(F)F)cc1Cl)c1ccccc1C(F)(F)F [fluopyram] | 0 (active) |
| CC(C)NC(=O)N1CC(=O)N(c2cc(Cl)cc(Cl)c2)C1=O [iprodione] | 1 (inactive) |
| CNC(=O)O/N=C(\SC)C(=O)N(C)C [oxamyl] | 1 (inactive) |

Test system: Caenorhabditis elegans L1 (N2)
Assay: survival and reproduction score of C. elegans L1 (0: 0-10 living worms, 1: 11-20, 2: 21-50, 3: >50, 4: overgrown) (score 0-4); higher = more worms, less nematicidal, active = 1 or less; extreme values may be limits of the assay
Settings: 60 µM; 6 days; temperature: 20 °C
Method in brief: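 Compound was pinned to a final 60 µM (0.6% v/v DMSO) into 96-well wells, each holding about 20 synchronized C. elegans N2 L1s and E. coli HB101 in liquid NGM. After 6 days of shaking at 200 rpm and 20 °C in sealed plates, the worms in each well were examined. The ordinal readout of survival and reproduction, based on living worms per well, was assessed under a dissection microscope. On this scale 0 meant 0–10 worms and 4 meant overgrown, starved wells, and two biological replicates were averaged.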

| SMILES | survival and reproduction score |
| --- | --- |
| COc1cccc(-c2nnc(SCc3ccccc3C)o2)c1 | 4 (inactive) |
| CCOc1cc(-c2nc(-c3ccc(C)nc3OC)no2)cc(OCC)c1OCC | 4 (inactive) |
| CC[C@H](C)[C@H]1O[C@]2(C=C[C@@H]1C)C[C@@H]1C[C@@H](C/C=C(\C)[C@@H](O[C@H]3C[C@H](OC)[C@@H](O[C@H]4C[C@H](OC)[C@@H](O)[C@H](C)O4)[C@H](C)O3)[C@@H](C)/C=C/C=C3\CO[C@@H]4[C@H](O)C(C)=C[C@@H](C(=O)O1)[C@]34O)O2.CO[C@H]1C[C@H](O[C@H]2[C@H](C)O[C@@H](O[C@@H]3/C(C)=C/C[C@@H]4C[C@@H](C[C@]5(C=C[C@H](C)[C@@H](C(C)C)O5)O4)OC(=O)[C@@H]4C=C(C)[C@@H](O)[C@H]5OC/C(=C\C=C\[C@@H]3C)[C@]54O)C[C@@H]2OC)O[C@@H](C)[C@@H]1O [abamectin] | 0 (active) |
| N#Cc1ccccc1CSc1nnc(-c2ccncc2)o1 | 4 (inactive) |
| Ic1ccc(CSc2nnc(-c3ccco3)o2)cc1 | 3.5 (inactive) |
| COc1ccc(-c2noc(COc3ccc4c(c3)CCCC4)n2)cc1 | 4 (inactive) |
| CC(Sc1nnc(-c2ccco2)o1)C(=O)NC(c1ccccc1)c1ccccc1 (stereo not given) | 4 (inactive) |
| O=C(CSc1nnc(-c2cccc(Cl)c2)o1)Nc1nccs1 | 4 (inactive) |
| Cc1ccc(-c2nnc(SCc3ccccc3)o2)cc1 | 0 (active) |
| Cc1cccc(-c2nnc(SCC(=O)NCCc3ccccc3)o2)c1 | 4 (inactive) |
| Cc1ccc(-c2nc(-c3ccccc3Cl)no2)cc1 | 4 (inactive) |
| O=C(NCCc1ncc(C(F)(F)F)cc1Cl)c1ccccc1C(F)(F)F [fluopyram] | 0 (active) |
| Brc1ccc(CSc2nnc(-c3ccncc3)o2)cc1 | 4 (inactive) |
| Cc1ccc(-c2noc(COc3ccccc3Cl)n2)cc1 | 4 (inactive) |
| Cc1ccc(-c2nc(-c3ccccc3Cl)no2)c(Cl)c1 | 4 (inactive) |
| COc1ccccc1-c1nc(-c2cccc(Br)c2)no1 | 4 (inactive) |

| SMILES | survival and reproduction score |
| --- | --- |
| Clc1cc(Br)ccc1OCc1nc(-c2ccncc2)no1 | 4 (inactive) |
| N#Cc1ccc(CSc2nnc(-c3ccco3)o2)cc1 | 1.5 (inactive) |
| Ic1ccc(CSc2nnc(-c3ccccc3)o2)cc1 | 4 (inactive) |
| Cc1cccc(OC(C)c2nc(-c3ccncc3)no2)c1 (stereo not given) | 4 (inactive) |
| CC(C)NC(=O)N1CC(=O)N(c2cc(Cl)cc(Cl)c2)C1=O [iprodione] | 4 (inactive) |
| Cc1ccc(-c2noc(-c3cccc(Br)c3)n2)cc1 | 4 (inactive) |
| O=C(Nc1ccccc1-c1nc(-c2cccnc2)no1)c1cccc(Cl)c1 | 4 (inactive) |
| O=C(Nc1ccccc1-c1nc(-c2cccnc2)no1)c1ccccc1Cl | 4 (inactive) |
| CCOc1nc(-c2ccccc2)ccc1-c1noc(-c2cccc(C)c2)n1 | 4 (inactive) |
| COc1ccc(-c2nnc(SCC(=O)OCc3ccccc3)o2)cc1 | 4 (inactive) |
| CCOc1ccc(-c2nc(-c3ccc(Cl)cc3)no2)cc1 | 3 (inactive) |
| COc1ccccc1-c1noc(-c2ccccc2F)n1 | 4 (inactive) |
| COc1ccccc1-c1nnc(SCc2ccc(F)cc2)o1 | 4 (inactive) |
| O=C(CSc1nnc(-c2cccc(F)c2)o1)Nc1ccccc1C(=O)c1ccccc1 | 4 (inactive) |
| COc1cccc(NC(=O)c2ccccc2-c2nc(-c3ccc(F)cc3)no2)c1 | 4 (inactive) |
